Source: PubChem BioAssay (NCATS)
Inconclusive results are not listed. Where a call stands in place of a potency, no number is given. Activity calls are given as the source filed them. The call rests on the fitted dose curve; in most records, active means well fitted cell-killing curve with a large enough effect; inconclusive means small, poorly fitted or top-dose-only effect; inactive means flat fitted curve, though single readings scatter.

Test: qHTS of pediatric cancer cell lines to identify multiple opportunities for drug repurposing: Primary screen for DAOY cells (AID 1347090); further: nearly all actives have a fitted effect of over 55% in size
Settings: DAOY medulloblastoma viability, CellTiter-Glo luminescence, 48 h; series mostly up to 46 µM
Text: Drug repurposing or repositioning has been offered as a strategy for drug development in oncology programs. This approach has special potential for childhood cancers and other rare or orphan diseases, where the expected return on new drug development has been a disincentive to pharmaceuticals.
In this project we exploit the poly-pharmacology of drugs to discover new indications via phenotypic screening of a panel of 19 well-characterized cell lines derived from solid tumors seen in children and adolescents. The goal is to identify approved drugs with previously unrecognized anticancer properties that has the potential to reveal new mechanisms and biological processes involved in carcinogenesis or drug resistance. We employed a titration-based paradigm (quantitative high-throughput screening or qHTS), where all compounds were tested at multiple concentrations for their effect on cell viability. Concentration-response curves (CRCs) were derived directly from the primary screen, and both potency and efficacy values were used to identify compounds with robust bioactivity profiles. We screened the NIH Chemical Genomics Center (NCGC) Pharmaceutical Collection (NPC) and Mechanism Interrogation Plate (MIPE) small molecule collections of approved and investigational compounds against these cell lines; and measured metabolically active cells after 48 hours of compound treatment as a proxy for cell viability.
Assay Submitter: Nathalia J. Martinez, National Center for Advancing Translational Sciences, National Institutes of Health, Rockville, MD, USA; email: natalia.martinez@nih.gov
[1] Shen, M et al. Quantitative high-throughput phenotypic screening of pediatric cancer cell lines identifies multiple opportunities for drug repurposing. Oncotarget 2017 Dec 19;9(4):4758-4772. PMID 29435139.
The cells were obtained from University of North Carolina (UNC), Pediatric Preclinical Testing Program (PPT), and Coriell Institute (CI).
qHTS cell viability assay:
Cells were assayed in growth media at a density of 500-1,000 cells/well. Five microliters of cells were dispensed into 1,536-well, white, solid-bottom, TC-treated plates (Greiner Bio One) using a multidrop dispenser and incubated at 37 degrees C, 5% CO2, under a humidified atmosphere for 5 hours. Twenty-three nanoliters of compounds and controls (neutral control DMSO or positive control bortezomib at final concentration of 2.3 µM) were subsequently transferred by Kalypsys pintool. For primary screens, the MIPE collection was tested at 11-point dilutions (final concentrations range from 0.78 nM to 46 µM) and the NPC collection at 8-point dilutions (final concentrations range from 0.59 nM to 46 µM). Compounds tested in follow-up screens were assayed at 11-point dilutions. Cells were incubated for 48 hours, followed by addition of 3 uL of CellTiter-Glo (Promega). After a 15 min incubation at room temperature, samples were analyzed for luminescence intensity using a ViewLux High-throughput CCD imager equipped with clear filters.
Potency means the concentration at half of the fitted maximal effect.

| Structure (SMILES) | Potency |
| --- | --- |
| O=S(=O)(O)C(F)(F)C(F)(F)C(F)(F)C(F)(F)C(F)(F)C(F)(F)C(F)(F)C(F)(F)F | inactive |
| O=[N+]([O-])c1ccc([As](=O)(O)O)cc1 | inactive |
| O=c1cccc2n1CC1CNC[C@H]2C1 | 18.7 µM (active) |
| Cc1c(C(=O)c2cccc3ccccc23)c2cccc3c2n1[C@H](CN1CCOCC1)CO3 | 23.5 µM (active) |
| CC[C@@]1(O)C(=O)OCc2c1cc1n(c2=O)Cc2cc3ccccc3nc2-1 | 0.0469 µM (active) |
| COCC1(CO)C(=O)C2CCN1CC2 (stereo not given) | 23.5 µM (active) |
| CCO/N=C(\CC)C1=C(O)CC(c2c(C)cc(C)cc2C)CC1=O (stereo not given) | inactive |
| CCOP(=O)(OCC)C(C)NC(=O)N(CCCl)N=O (stereo not given) | inactive |
| CC1(C)CC/C(=C/c2ccc(Cl)cc2)C1(O)Cn1cncn1 (stereo not given) | inactive |
| CC(N[C@H]1C[C@H]1c1ccccc1)c1ccc2c(c1)OCCO2 (stereo not given in full) | inactive |
| ClC1=C(Cl)[C@]2(Cl)[C@@H]3[C@@H]4C[C@@H]([C@H]5O[C@@H]45)[C@@H]3[C@@]1(Cl)C2(Cl)Cl | 38.6 µM (active) |
| CCC(=O)O[C@@H]1C=C2CCC3C(CCC4(C)C3CC[C@@H]4OC(=O)CC)C2CC1 (stereo not given in full) | inactive |
| Clc1ccccc1C(c1ccccc1)(c1ccccc1)n1cccn1 | inactive |
| CS(=O)(=O)c1ccc(C(=O)C2C(=O)CCCC2=O)c([N+](=O)[O-])c1 | inactive |
| O=C(O)COc1ccccc1 | inactive |
| CC1(N2CCC(n3c([C@@H]4CCCNC4)nc4ccccc43)CC2)CCCCCCC1 | inactive |
| CN(C)NC(=O)CCC(=O)O | inactive |
| CCN1C[C@]2(OC(=O)c3ccccc3NC(C)=O)CC[C@H](OC)[C@@]34[C@H]5CC6[C@@H](OC)C[C@](O)(C(C[C@@H]23)[C@@H]14)[C@@]5(O)[C@@H]6OC | inactive |
| CC(C)(C)C(O)C(Oc1ccc(Cl)cc1)n1cncn1 (stereo not given) | inactive |
| O=C(Nc1ccncc1)C(=O)c1cn(Cc2ccc(Cl)cc2)c2ccccc12 | 0.0935 µM (active) |

| Structure (SMILES) | Potency |
| --- | --- |
| CC1=NN=C(c2ccc(N)cc2)c2cc3c(cc2C1)OCO3 | inactive |
| C#C[C@]1(O)C=C[C@@H]2[C@@H]3CCC4=CC(=O)CC[C@@H]4[C@H]3CC[C@@]21CC | inactive |
| COc1cccc2c1[C@]13CCN(CC4CC4)[C@H](C2)[C@]1(OC)CCC(=O)C3 | inactive |
| CSCC[C@@H](NC(=O)[C@@H](Cc1ccccc1)NC(=O)CNC(=O)CNC(=O)[C@@H](N)Cc1ccc(O)cc1)C(=O)O | inactive |
| COc1ccc(C(=O)c2c(C)n(CCN3CCOCC3)c3cc(I)ccc23)cc1 | 18.7 µM (active) |
| C1=C2CCCN[C@H]2[C@@H]2C[C@H]1[C@@H]1CCCCN1C2 | inactive |
| CC(C)NCC(O)c1ccc([N+](=O)[O-])cc1 (stereo not given) | inactive |
| CCCCOC(=O)c1ccccc1C(=O)OCc1ccccc1 | inactive |
| c1cc2c(cc1[C@H]1OC[C@H]3[C@H]1CO[C@H]3c1ccc3c(c1)OCO3)OCO2 | inactive |
| CCOC(=O)c1cncn1[C@H](C)c1ccccc1 | inactive |
| Cc1ccccc1-n1c(Cn2ncc3c(N)ncnc32)nc2cccc(C)c2c1=O | 0.0935 µM (active) |
| COC1=CC(C)=C[C@@H](C)[C@@H](O)[C@@H](C)CC(C)=CC=C[C@H](OC)[C@H]([C@@H](C)[C@@H](O)[C@H](C)[C@@]2(O)C[C@@H](O)[C@H](C)[C@@H](C(C)C)O2)OC1=O | 0.0023 µM (active) |
| O=C(NCC1CCOCC1)c1cnc(Nc2ccc(Cl)cc2Cl)nc1C(F)(F)F | 18.7 µM (active) |
| CCN1CCN(C(=O)Cc2ccc(Nc3ncc(F)c(Nc4ccc(C(=O)Nc5ccccc5Cl)cc4)n3)cc2)CC1 | 3.72 µM (active) |
| CC(C)N(CCNC(=O)CN1CCCC1=O)C(C)C | inactive |
| O=S(=O)(c1ccc(Cl)cc1)c1ccc(Cl)cc1 | inactive |
| O=S(=O)(F)Cc1ccccc1 | inactive |
| CCCCCC[C@H]1C(=O)O[C@H](C)[C@H](NC(=O)c2cccc(NC=O)c2O)C(=O)O[C@@H](C)[C@@H]1OC(=O)CC(C)C | 0.0372 µM (active) |
| C#CC1(O)CCC2C3CCC4=CC(=O)CCC4(C)C3CCC21C (stereo not given) | inactive |
| O=C(O)C(Cl)Cl | inactive |
